In PubChem BioAssay (NCATS):
Results filed as inconclusive are left out. Activity calls are given as the source filed them. The call rests on the fitted dose curve; in most records, active means well fitted inhibition curve with a large enough effect; inconclusive means small, poorly fitted or top-dose-only effect; inactive means flat fitted curve, though single readings scatter.

Legend:
Assay in all cases: qHTS profiling for inhibitors of Plasmodium falciparum proliferation (AID 504749); further: nearly all actives have a fitted effect of over 60% in size
Settings in all cases: P. falciparum in erythrocytes, SYBR Green DNA, 72 h; series mostly up to 28.7 µM
CP194 = tested on: CP194
Outline: (§1)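 SYBR Green fluorescence (ex 485 nm, em 535 nm) reports parasite DNA after 72 h compound exposure of infected red cells at 0.3% parasitemia, 2.5% hematocrit; signal normalized to 0.29 uM artemisinin and vehicle wells.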

CP201 = tested on: CP201
Outline: as §1

CP203 = tested on: CP203
Outline: as §1

CP211 = tested on: CP211
Outline: as §1

CP215 = tested on: CP215
Outline: as §1

CP237 = tested on: CP237
Outline: as §1

CP247 = tested on: CP247
Outline: as §1

CP250 = tested on: CP250
Outline: as §1

CP256 = tested on: CP256
Outline: as §1

CP260 = tested on: CP260
Outline: as §1

CP262 = tested on: CP262
Outline: as §1

CP266 = tested on: CP266
Outline: as §1

CP268 = tested on: CP268
Outline: as §1

CP269 = tested on: CP269
Outline: as §1

CP286 = tested on: CP286
Outline: as §1

CP291 = tested on: CP291
Outline: as §1

CP217 = tested on: CP217
Outline: as §1

CP238 = tested on: CP238
Outline: as §1

CP252 = tested on: CP252
Outline: as §1

CP265 = tested on: CP265
Outline: as §1

Measured: Potency
Potency means the concentration at half of the fitted maximal effect.

O=P(O)(O)OP(=O)(O)O
not listed: CP217 | CP238 | CP252 | CP265
inactive: all other assays above

Cn1c(=O)c2c(ncn2CCOC(=O)C(C)(C)Oc2ccc(Cl)cc2)n(C)c1=O
not listed: CP247 | CP256 | CP217 | CP238 | CP252 | CP265
inactive: all other assays above

COc1cc(C)c(/C=C/C(C)=C/C=C/C(C)=C/C(=O)O)c(C)c1C
not listed: CP215
inactive: all other assays above

O=C(OC1C[C@@H]2CC3C[C@H](C1)N2CC3=O)c1c[nH]c2ccccc12 (some centres undefined)
not listed: CP211
inactive: all other assays above

Cc1ncc(C[n+]2csc(CCO)c2C)c(N)n1
not listed: CP215 | CP256
inactive: all other assays above

COc1ccc(-c2noc(CC(=O)O)c2-c2ccc(OC)cc2)cc1
not listed: CP203
inactive: all other assays above

OCc1ccccc1
inactive: CP194 | CP201 | CP211 | CP238 | CP252 | CP262 | CP266
active: CP250 10 µM | CP256 12.6 µM

CCCOc1cc(N)ccc1C(=O)OCCN(CC)CC
not listed: CP211 | CP247 | CP256 | CP269
inactive: all other assays above

CC(=O)Oc1cccc2c1C(=O)c1c(OC(C)=O)cc(C(=O)O)cc1C2=O
not listed: CP211
inactive: all other assays above

N=C(N)c1ccc(/C=C/c2ccc(C(=N)N)cc2O)cc1
active: CP194 6.01 µM | CP201 12 µM | CP203 15.1 µM | CP215 5.36 µM | CP217 11.2 µM | CP237 5.01 µM | CP238 10 µM | CP247 10 µM | CP250 11.2 µM | CP252 15.8 µM | CP256 0.447 µM | CP260 11.2 µM | CP262 1.35 µM | CP265 11.2 µM | CP268 9.53 µM | CP269 6.75 µM | CP286 4.47 µM | CP291 6.75 µM

C/C=C/C=C/C(=O)O
not listed: CP194 | CP215
inactive: all other assays above

CC(=O)c1ccc2c(c1)N(CCCN1CCN(CCO)CC1)c1ccccc1S2
active: CP217 10 µM | CP237 11.2 µM | CP247 11.2 µM | CP252 10 µM | CP256 8.91 µM | CP265 11.2 µM | CP268 12 µM | CP269 10.7 µM | CP286 8.91 µM

OCCOCCOCCO
active: CP215 16.9 µM
not listed: CP194 | CP201 | CP203 | CP211 | CP266 | CP268 | CP269 | CP291
inactive: all other assays above

CC[C@H]1OC(=O)[C@H](C)[C@@H](O[C@H]2C[C@@](C)(OC)[C@@H](O)[C@H](C)O2)[C@H](C)[C@@H](O[C@@H]2O[C@H](C)C[C@H](N(C)C)[C@H]2O)[C@](C)(O)C[C@@H](C)CN(C)[C@H](C)[C@@H](O)[C@]1(C)O
active: CP217 5.62 µM | CP237 5.01 µM | CP238 5.62 µM | CP252 4.47 µM | CP256 2.24 µM | CP265 10 µM | CP269 1.51 µM | CP286 3.98 µM

CS(=O)(=O)c1ccc([C@@H](O)[C@@H](COC(=O)CN)NC(=O)C(Cl)Cl)cc1
inactive: CP247 | CP250 | CP262

CNC(=O)[C@H](Cc1c[nH]c2ccccc12)NC(=O)[C@@H](CC(=O)NO)CC(C)C
inactive: CP201 | CP252 | CP291

CCCC(CCC)C(=O)OC1C[C@H]2CC[C@@H](C1)[N+]2(C)C (some centres undefined)
active: CP256 12.6 µM | CP265 8.91 µM
inactive: CP266

N#Cc1ccc2c(c1)N(CCCN1CCC(O)CC1)c1ccccc1S2
active: CP260 11.2 µM
inactive: CP217 | CP252 | CP262 | CP266

Cn1c(O)c(N=NC(N)=S)c2ccccc21
active: CP237 11.2 µM | CP247 8.91 µM
inactive: CP201 | CP203 | CP211 | CP266 | CP268 | CP269

C/C(=C\C(=O)OCCCCCCCCC(=O)O)C[C@@H]1OC[C@H](C[C@@H]2O[C@H]2[C@@H](C)[C@H](C)O)[C@@H](O)[C@H]1O
active: CP194 0.135 µM | CP256 0.316 µM | CP269 0.239 µM

CN(C)CCC=C1c2ccccc2C(C)(C)c2ccccc21
inactive: CP238 | CP247

Oc1cccc(O)c1O
inactive: CP217 | CP238 | CP250 | CP252 | CP256 | CP266

N[C@@H](Cc1cc(I)c(Oc2ccc(O)c(I)c2)c(I)c1)C(=O)O
inactive: CP201 | CP211 | CP238 | CP256 | CP262 | CP266 | CP268

COc1cc(NCCCC(C)N)c2ncccc2c1 (centres undefined)
active: CP194 7.57 µM | CP203 7.57 µM | CP215 8.49 µM | CP217 11.2 µM | CP237 7.08 µM | CP238 11.2 µM | CP247 4.47 µM | CP250 5.62 µM | CP252 11.2 µM | CP256 4.47 µM | CP260 8.91 µM | CP262 6.75 µM | CP265 8.91 µM | CP268 6.75 µM | CP269 7.57 µM | CP286 1.41 µM

CCCCCCCCCCCCCCCCOCCOCCOCCOCCOCCOCCOCCOCCOCCOCCOCCOCCOCCOCCOCCOCCOCCOCCOCCOCCO
inactive: CP262 | CP266
active: CP237 7.08 µM | CP260 11.2 µM

C=CC[N+]1([C@H]2C[C@H]3[C@@H]4CC[C@H]5C[C@H](O)[C@@H](N6CCOCC6)C[C@]5(C)[C@H]4CC[C@]3(C)[C@H]2OC(C)=O)CCCC1
active: CP256 11.2 µM

Cn1cc(NC(=O)c2cc(NC(=O)c3cc(NC=O)cn3C)cn2C)cc1C(=O)NCCC(=N)N
active: CP203 12 µM | CP217 7.08 µM | CP237 8.91 µM | CP238 11.2 µM | CP247 6.31 µM | CP250 7.94 µM | CP252 8.91 µM | CP256 11.2 µM | CP260 12.6 µM | CP265 11.2 µM | CP268 9.53 µM | CP269 7.57 µM | CP286 3.98 µM | CP291 9.53 µM

O=C(CCCN1CCN2CCCC2C1)c1ccc(F)cc1 (centres undefined)
active: CP237 10 µM
not listed: CP194 | CP211 | CP256 | CP260 | CP238 | CP265
inactive: all other assays above

CCOC(=O)c1c[nH]c2cc(OCC(C)C)c(OCC(C)C)cc2c1=O
active: CP211 0.0536 µM | CP217 0.0708 µM | CP237 0.0794 µM | CP238 0.126 µM | CP247 0.0794 µM | CP250 0.0794 µM | CP252 0.0891 µM | CP256 0.0708 µM | CP260 0.0708 µM | CP265 0.0891 µM | CP268 0.135 µM | CP286 0.0708 µM | CP291 0.0757 µM

O=C(O[C@H]1CN2CCC1CC2)N1CCc2ccccc2[C@@H]1c1ccccc1
not listed: CP194 | CP211 | CP215 | CP237 | CP247 | CP256 | CP269
inactive: all other assays above

O=C(c1cc2ccccc2o1)N1CCN(Cc2ccccc2)CC1
active: CP256 10 µM | CP265 8.91 µM
inactive: CP238 | CP266

O=c1n(CC2CO2)c(=O)n(CC2CO2)c(=O)n1CC1CO1 (centres undefined)
inactive: CP201 | CP211 | CP215 | CP217 | CP238 | CP256 | CP266 | CP269

CC[C@H]1OC(=O)[C@H](C)[C@@H](O[C@H]2C[C@@](C)(OC)[C@@H](O)[C@H](C)O2)C(C)[C@@H](O[C@@H]2O[C@H](C)C[C@H](N(C)C)[C@@H]2O)[C@](C)(OC)C[C@@H](C)C(=O)[C@H](C)[C@@H](O)[C@]1(C)O (some centres undefined)
active: CP237 7.94 µM | CP256 1.26 µM | CP260 5.62 µM | CP286 8.91 µM
not listed: CP194 | CP211 | CP215 | CP250 | CP262 | CP217
inactive: all other assays above

NC(=S)N=Nc1ccc(NN=C(N)N)cc1
active: CP194 7.57 µM | CP203 12 µM | CP211 7.57 µM | CP215 7.57 µM | CP217 12.6 µM | CP237 10 µM | CP238 11.2 µM | CP247 11.2 µM | CP252 8.91 µM | CP256 1.58 µM | CP260 7.94 µM | CP262 6.01 µM | CP265 12.6 µM | CP268 9.53 µM | CP269 6.75 µM | CP286 4.47 µM | CP291 8.49 µM

CN1CCCC(CN2c3ccccc3Sc3ccccc32)C1 (centres undefined)
active: CP217 10 µM
inactive: CP201 | CP262 | CP265 | CP266

O=C(OCc1ccccc1)c1cccnc1
not listed: CP194 | CP215 | CP256 | CP260 | CP286
inactive: all other assays above

O=C(CCCN1CCC(C(=O)c2ccc(F)cc2)CC1)c1ccc(F)cc1
inactive: CP201 | CP211 | CP215 | CP217 | CP238 | CP250 | CP252 | CP256 | CP262 | CP265 | CP266

NC(N)=NCC1COc2ccccc2O1 (centres undefined)
inactive: CP201 | CP203 | CP217 | CP237 | CP238 | CP250 | CP252 | CP265 | CP291

Cc1cc(-c2ccc(N=Nc3c(S(=O)(=O)O)cc4cc(S(=O)(=O)O)cc(N)c4c3O)c(C)c2)ccc1N=Nc1c(S(=O)(=O)O)cc2cc(S(=O)(=O)O)cc(N)c2c1O
not listed: CP194 | CP237 | CP247 | CP250 | CP260 | CP268 | CP217 | CP238
inactive: all other assays above

CCC(=O)c1ccc2c(c1)N(CCCN1CCN(CCO)CC1)c1ccccc1S2
active: CP201 15.1 µM | CP203 15.1 µM | CP211 13.5 µM | CP217 8.91 µM | CP237 7.94 µM | CP250 8.91 µM | CP252 11.2 µM | CP256 7.08 µM | CP260 10 µM | CP262 6.75 µM | CP265 8.91 µM | CP268 12 µM | CP269 9.53 µM | CP286 4.47 µM | CP291 15.1 µM
